Assays:
Conditions in all cases: concentration: 1 μM, replicates: in singlicate; n = 1
[1] = system: WNK1
[2] = system: WNK2
[3] = system: WNK3
[4] = system: WNK4
[5] = system: T1, YANK1
T1 construct: gene STK32A

[6] = system: T2, YANK2
T2 construct: gene STK32B

[7] = system: T3, YANK3
T3 construct: gene STK32C

[8] = system: T4, YES
T4 construct: gene YES1

[9] = system: T5, YSK1
T5 construct: gene STK25

[10] = system: T6, YSK4
T6 construct: gene MAP3K19
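Further: KINOMEscan kinase panel screen.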

Row | SMILES | %Inh [1] | %Inh [2] | %Inh [3] | %Inh [4] | %Inh [5] | %Inh [6] | %Inh [7] | %Inh [8] | %Inh [9] | %Inh [10]
1 | CNc1nccc(-c2ccc3c(N)n[nH]c3c2)n1 [GSK2206003] | 1% | 0% | 4% | 2% | 62% | 53% | 20% | 24% | 20% | 76%
2 | Cl.Cl.NCC(NC(=O)c1cc(-c2cccnc2)c(-c2ccnc3[nH]ccc23)s1)c1ccccc1 (centres unmarked) [GSK1323434] | 2% | 0% | 80% | 50% | 26% | 0% | 14% | 18% | 17% | 84%
3 | Cc1ccc(C)c(NC(=O)Nc2ccc(C)c(-c3ccc(C(=O)Nc4ccncc4)cc3)c2)c1 [GSK1398473] | 17% | 97.6% | 11% | 17% | 7% | 0% | 15% | 29% | 0% | 87%
4 | N#CC1(c2cccc(C(=O)Nc3cccc(Oc4ccc5nc(NC(=O)C6CC6)sc5n4)c3)c2)CC1 | 6% | 0% | 0% | 0% | 0% | 9% | 0% | 98.7% | 37% | 98.9%
5 | CN(c1ccc(NC(=O)Nc2cccc(Cl)c2)cc1)c1ccnc(N)n1.Cl [GW830707] | 28% | 12% | 38% | 5% | 0% | 16% | 29% | 0% | 0% | 67%
6 | CCNc1nccc(-c2c(-c3ccc(F)cc3)ncn2C2CCN(C)CC2)n1 | 0% | 0% | 0% | 0% | 0% | 0% | 0% | 3% | 5% | 0%
7 | CC(C)(C)c1ccc(C(=O)Nc2cn3cc(-n4ccnc4)ccc3n2)cc1 | 0% | 3% | 0% | 0% | 0% | 0% | 0% | 0% | 0% | 79%
8 | Nc1ncc(-c2ccc3nccc(-c4ccncc4)c3c2)cc1S(=O)(=O)N1CCCCC1 [GSK1693850] | 1% | 4% | 13% | 64% | 5% | 0% | 0% | 10% | 13% | 69%

Source: paper PMC5540273 (PLoS ONE, 2017)
